# Shown are actives, neighbours in structure and some others; about 3.8% of the full set was active somewhere.
# HepG2 viability – counter-screen for TGF-b inhibitors: cytotoxicity in HepG2 cells. HepG2 CAGA-GFP viability, ATP luminescence, 18 h. Potency, µM (doses to about 46.1 µM), for inactives: top-dose activity change, negative = cytotoxicity, most hits filed as cytotoxic. hit rate 0.76% among 410,000
#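 HepG2 CAGA-GFP cells (1000/well, DMEM with 1% FBS) received compound, then TGF-beta at 500 pg/mL final, and were incubated 18 hours at 37 degrees C. Viability was read by CellTiter-Glo luminescence. Media-only wells were set as complete cell-killing and DMSO as no toxicity.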
# S2 tox – reduces viability in counter-screen for ATXN expression inhibitors; hit rate 0.49% among 400,000; Potency, µM (top dose mostly 56.7 µM), usual class: cytotoxic; S2 cells (HEK-293 line with an ATXN2-luciferase reporter) viability, CellTiter-Fluor protease fluorescence, 24 h; also: nearly all actives have a fitted effect of over 40% in size
# A549 viability – kills or reduces viability of A549 cells in Nrf2 counter-screen | A549 ARE-Fluc cells, CellTiter-Fluor viability, 18-24 h | Potency, µM (series often up to 46 µM), for the others: at the top dose activity change, negative = cytotoxicity, most hits filed as inhibitors | hit rate 0.16% among 390,000; also: % is scaled to controls: 0 for no effect and ±100 for the full control effect
#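 A549 ARE-Fluc cells in 5% FBS OPTI-MEM, 5000 cells/well, rested 2 h then exposed to compounds in concentration-response for 18-24 h at 37 °C. Viability by CellTiter-Fluor fluorescence (Ex 405/Em 525) after 30 min; luciferase luminescence (BugLite, 15 min, RT) read afterwards.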
# Nrf2 block – Nrf2 pathway inhibition; A549 ARE-Fluc reporter, luciferase luminescence, 18-24 h; Potency, µM (series often up to 46 µM), inactives show at the top dose activity change, negative = inhibition, hits mostly inhibitors; hit rate 2.1% among 360,000; also: % is scaled to controls: 0 for no effect and ±100 for the full control effect; nearly all actives have a fitted effect of over 60% in size
#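 A549 ARE_Fluc cells (5000/well, 5% FBS OPTI-MEM) pre-incubated 2 h, then treated with compounds 18-24 h at 37C/5% CO2 in concentration-response. CellTiter-Fluor viability read first; BugLite luciferase luminescence after 15 min at room temperature gives Nrf2 activity.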
# ATXN2 expr inh – inhibitors of ATXN2 expression; HEK-293 ATXN2-luciferase reporter, luminescence, 24 h; Potency, µM (highest dose often 57 µM), inactives show top-dose activity change, negative = inhibition, most hits filed as inhibitors; hit rate 0.72% among 360,000; also: % is scaled to controls: 0 for no effect and ±100 for the full control effect; nearly all actives have a fitted effect of over 55% in size
#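 ATXN2-luciferase reporter cells (luciferase flanked by upstream and downstream ATXN2 gene portions) were treated 24 h at 37 °C with compounds at up to 57 uM. SteadyGlo luminescence gave expression; GF-AFC fluorescence gave viability.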
# TGFb SMAD3 inh – inhibitors of TGF-b signaling | Potency, µM (series often up to 46.1 µM), inactives show top-dose activity, negative = inhibition, most hits filed as inhibitors | HepG2 CAGA-GFP TGF-b/SMAD3 reporter, GFP fluorescence, 18 h; TGF-beta stimulated, 500 pg/mL final | AID 588855 | hit rate 1.2% among 410,000; also: % is scaled to controls: 0 for no effect and ±100 for the full control effect; nearly all actives have a fitted effect of over 65% in size
#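 Inhibition was scored as loss of TGF-beta-induced (500 pg/mL final, 18 hours, 37 degrees C) GFP in HEPG2 cells carrying a CAGA-GFP reporter, in DMEM with 1% FBS. Well GFP was summed per cell; Activity was normalised to unstimulated and stimulated DMSO wells, then concentration-response fitting.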
# * = called active by the depositor; i = inactive; ? = inconclusive; / = no result given; [ ] = remark or other dose. Calls follow the shape of the dose curve; as a rule, active = well fitted curve in the direction sought with a large enough effect; inconclusive = small, poorly fitted or top-dose-only effect, or another doubt; inactive = no such curve, though single readings can be large; an effect the other way counts as inactive or inconclusive. Potency is read from the fitted curve at half-maximal effect.
SMILES,HepG2 viability,S2 tox,A549 viability,Nrf2 block,ATXN2 expr inh,TGFb SMAD3 inh
Cc1cccc(/N=C/c2c(O)ccc3oc4c(c23)CCCC4)n1,1%,i,-2%,6%,-28%,16µM*
CC(C)(C)c1ccc(OCCC(=O)Nc2cccc(S(=O)(=O)NC3=NCCCCC3)c2)cc1,-11%,i,?,18µM*,?,?
CSCCC(NC(=O)c1ccc([N+](=O)[O-])cc1Cl)C(=O)OCC(=O)NCCCc1ccccc1 (stereo not drawn),-45%,i,12%,3%,0%,16µM*
Cc1ccc(CNC(=O)CCCCCn2c(=O)c3sccc3n(CC(=O)Nc3ccc(C)c(F)c3)c2=O)cc1,2%,i,-8%,-4%,1%,?
COc1ccc(CCNC(=O)c2ccc3c(c2)CCN3S(=O)(=O)c2ccc(C)cc2)cc1,-10%,i,0%,?,-6%,-24%
CC(=O)c1ccc(NCC(=O)N2CCN(S(=O)(=O)c3ccccc3)CC2)cc1,-10%,?,0%,-24%,/,-22%
COc1ccc(S(=O)(=O)Nc2cccc3c2O[C@H](CN(C)Cc2ccc(Oc4ccccc4)cc2)[C@@H](C)CN([C@H](C)CO)C3=O)cc1,-6%,?,-13%,16µM*,?,?
COc1ccccc1C(=O)Nc1c(C(=O)N(CCN(C)C)Cc2ccco2)oc2ccccc12,-103%,i,0%,1%,-24%,?
Cc1ccc(SCc2nc(-c3ccc(C(=O)NCc4ccccc4Cl)cc3)oc2C)cc1,-16%,i,3%,15µM*,1%,0%
Cc1cc(=O)c2ccccc2n1Cc1ccccc1,-22%,i,-7%,16µM*,?,?
O=C(NCc1ccncc1)C1CCN(S(=O)(=O)c2cccc(C(F)(F)F)c2)CC1,3%,i,-4%,-14%,6%,11%
Cc1ccc2cc(N)ccc2n1,12%,i,1%,4%,-8%,-1%
CCOc1cc(/C=N/NC(=O)CSc2nncn2C)ccc1OC(=O)c1ccc(Cl)cc1,-13%,i,3%,21µM*,-30%,?
Cc1ccc(Sc2ccc(NC(=O)CCl)cc2)cc1C,-107%,?,5%,11%,32µM*,?
Cc1ccc2cc(NC(=O)c3ccccc3C)ccc2n1,-16%,i,0%,6%,32%,0%
CN(CCO)c1ccc(-c2n[nH]c(=O)c3ccccc23)cc1[N+](=O)[O-],-35%,i,-8%,?,-3%,-7%
CC1Cc2cc(S(=O)(=O)NCc3ccccc3Cl)ccc2N1C(=O)C1CCC1 (stereo not drawn),-17%,i,-14%,26µM*,-24%,?
COc1ccc(CNC(=O)CN(Cc2ccc(C)cc2)C(=O)c2csnn2)cc1,-31%,i,3%,3%,-11%,?
COc1cc2nc(C3CCC3)nc(N3CCN(c4ccccn4)CC3)c2cc1OC,40%,i,?,26µM*,-15%,13%
CC(C)(C)OC(=O)N1CCc2nc(N3CCN(c4ncccn4)CC3)ncc2C1,7%,i,0%,12%,13%,0%
Cc1cc(=O)c2ccccc2n1CC(=O)NCc1ccccc1,-23%,i,-10%,-29%,-16%,?
CC(C)(CN1CCCC1)NS(=O)(=O)c1ccc(Cl)cc1,-3%,i,8%,-3%,-9%,6%
CCOCCCNC(=O)c1ccc(-n2c(-c3ccccc3)cc3c2CCCCC3)cc1,-16%,/,-2%,18µM*,/,?
CSc1ncccc1C(=O)OCC(=O)N1CC2(C)CC1CC(C)(C)C2 (stereo not drawn),-18%,i,1%,14%,3%,17%
COc1ccccc1CC(=O)Nc1nc(-c2ccc(F)c(F)c2)cs1,-16%,i,-4%,23µM*,-20%,?
SMILES,HepG2 viability,S2 tox,A549 viability,Nrf2 block,ATXN2 expr inh,TGFb SMAD3 inh
CC(=O)Oc1ccc(-c2cc3c(OC(C)=O)cc(OC(C)=O)cc3oc2=O)cc1,-13%,/,?,-25%,2%,8%
Cc1c(CC(=O)N2CCN(C(=O)C3COc4ccccc4O3)CC2)c(=O)oc2cc(O)c(Cl)cc12 (stereo not drawn),18%,/,1%,23µM*,-5%,12%
CCOC(=O)Cc1csc(SCC(=O)NC2CCCC2)n1,-1%,i,10%,-9%,-4%,-1%
CCOC(=O)c1cnc(N2CCN(c3ccc(C)cc3C)CC2)c2ccccc12,12%,/,6%,/,/,13%
COC(=O)c1ccsc1NC(=O)CSc1nnnn1-c1ccccc1SC,-44%,i,-20%,21µM*,-22%,30%
CCOc1cc(C)c(S(=O)(=O)Nc2ccc3cn[nH]c3c2)cc1C,-39%,i,-4%,?,4%,?
C=CCc1ccccc1OCC(=O)NNC(=S)NCc1ccccc1,7%,i,0%,-7%,0%,?
COCc1nnc(NC(=O)c2ccc(S(=O)(=O)N3CCCc4ccccc43)cc2)o1,-20%,i,?,-86%,-17%[11.3 µM],-1%
c1ccc(N2CCN(c3nc4cc5c(cc4s3)OCCO5)CC2)cc1,5%,i,?,?,14%,0%
O=C(/C=C/NNC(=O)c1ccccc1)c1ccc([N+](=O)[O-])cc1,-49%,?,?,?,7.5µM*,?
COc1ccc(CCNC(=O)c2ccc3nc(-c4ccco4)c(-c4ccco4)nc3c2)cc1OC,-42%,i,-19%,23µM*,?,2%
Cc1cccc(Cc2c(C)nc3c(C(=O)N4CCN(Cc5ccc6c(c5)OCO6)CC4)cnn3c2C)c1,-34%,i,-1%[1.84 µM],18µM*,-21%,?

# Screening data: PubChem BioAssay, National Center for Advancing Translational Sciences (NCATS)
